Screening results: PubChem BioAssay, National Center for Advancing Translational Sciences (NCATS)
Rango-impB inh: Rango-importin beta binding inhibition; Rango CFP/YFP FRET sensor + importin beta, 45 min; Potency, µM (top dose mostly 92.2 µM); actives 0.031% (n = 340,000); AID 540263; calls by dose curve; also: nearly all actives have a fitted effect of over 15% in size
Target sequence (Q14974 whole entry, looked up): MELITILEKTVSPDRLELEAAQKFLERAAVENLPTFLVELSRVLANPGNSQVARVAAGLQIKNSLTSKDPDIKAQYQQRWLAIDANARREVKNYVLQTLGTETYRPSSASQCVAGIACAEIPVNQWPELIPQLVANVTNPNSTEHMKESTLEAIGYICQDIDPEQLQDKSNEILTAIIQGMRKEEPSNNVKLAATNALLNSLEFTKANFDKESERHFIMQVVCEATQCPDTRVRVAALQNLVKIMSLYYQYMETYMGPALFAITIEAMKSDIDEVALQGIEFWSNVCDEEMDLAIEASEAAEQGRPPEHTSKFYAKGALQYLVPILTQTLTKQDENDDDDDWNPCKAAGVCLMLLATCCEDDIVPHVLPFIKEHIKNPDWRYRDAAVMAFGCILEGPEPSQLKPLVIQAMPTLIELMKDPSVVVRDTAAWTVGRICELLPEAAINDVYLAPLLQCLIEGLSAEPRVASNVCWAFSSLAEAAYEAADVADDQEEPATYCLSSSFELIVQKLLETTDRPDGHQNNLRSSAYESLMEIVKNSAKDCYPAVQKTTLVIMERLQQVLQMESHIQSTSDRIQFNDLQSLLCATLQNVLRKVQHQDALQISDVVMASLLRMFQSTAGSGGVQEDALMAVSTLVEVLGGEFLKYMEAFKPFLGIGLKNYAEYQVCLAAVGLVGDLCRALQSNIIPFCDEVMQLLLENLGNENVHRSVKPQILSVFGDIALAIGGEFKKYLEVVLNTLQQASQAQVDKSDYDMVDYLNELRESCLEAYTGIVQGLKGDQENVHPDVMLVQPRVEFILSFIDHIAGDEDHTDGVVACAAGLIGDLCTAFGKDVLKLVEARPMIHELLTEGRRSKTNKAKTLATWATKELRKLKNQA
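FRET biosensor (snurportin 1 IBB flanked by EYFP and cerulean), 50 nM, with compound 5 min, then 0.125 microM importin beta in PBS, 1 mM DTT, 0.02% Tween-20, 0.1% BSA. CFP/YFP ratio read after 45 min at room temperature; pre-read flags interference.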
Rango dissoc inh: inhibition of RanGTP-driven Rango-importin beta dissociation; actives 0.071% (n = 340,000); O95149+P62826; AID 540253; Biochemical FRET Rango-importin beta, RanGTP-induced dissociation; Potency, µM (highest dose often 46.1 µM); calls by dose curve; also: nearly all actives have a fitted effect of over 45% in size
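Recombinant Rango FRET biosensor (EYFP–snurportin 1 IBB–cerulean CFP10) at 0.1 uM premixed with 0.25 uM importin beta in PBS, 1 mM DTT, 0.02% Tween-20, 0.1% BSA. Compound added 5 min; RanGTP-RCC1 (0.6 uM Ran, 2 mM GTP, 0.2 uM RCC1) then triggers release, read at 45 min.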
aSyn rescue: alpha-synuclein toxicity inhibition in yeast; AID 652106; Yeast expressing alpha-synuclein, growth rescue, BacTiter-Glo, 24 h; actives 0.14% (n = 370,000); Potency, µM (titrated, usually from 46.1 µM), most hits filed as activators; also: nearly all actives have a fitted effect of over 65% in size
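Galactose-induced alpha-syn yeast (OD600=0.02, raffinose-pregrown) + pinned cpd, 24 hr, 30 deg C; growth by BacTiter-Glo luminescence. Growth restoration scores as activation.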
TDP43 rescue: TDP-43 toxicity inhibition in yeast | AID 652104 | TDP-43 expressing yeast growth rescue, BacTiter-Glo, 24 h | actives 1.8% (n = 410,000) | Potency, µM (top dose mostly 46.1 µM), actives largely listed as activators; also: nearly all actives have a fitted effect of over 50% in size
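In this qHTS, compounds that restore growth of yeast expressing TDP-43 appear as activators. Cells (OD600=0.02, galactose medium, raffinose-pregrown) are incubated with compound 24 hr at 30 deg C and growth is quantified by BacTiter-Glo.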
ASM inhibitor: inhibitors of human secretory acid sphingomyelinase; P17405; placental ASM, HMU-PC fluorogenic substrate, 60 min; Potency, µM (top dose mostly 57.5 µM), actives largely listed as inhibitors; actives 0.006% (n = 340,000); AID 504937
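HMU-PC0 cleavage (9 uM final) by human placental ASM, 60 min at 37 °C following 10 min compound exposure at RT; stopped at pH 10, fluorescence Ex 386/Em 447 nm.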
Abeta yeast res: A-beta toxicity reversal in yeast; yeast expressing A-beta42, growth rescue, OD600, 48 h; response scale: 0% DMSO, 100% iron-clioquinol control; Potency, µM (titrated, usually from 46.1 µM), actives largely listed as activators; actives 0.063% (n = 410,000); AID 1347071; also: nearly all actives have a fitted effect of over 55% in size
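Yeast growth medium received pinned compounds, then yeast cells expressing toxic A-beta were added; plates incubated at 30 C for 48 hr. Growth read as absorbance at 600 nm, normalized to DMSO and equimolar FeCl3 plus clioquinol controls.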
A number is an active result; n = inactive; u = inconclusive; x = not tested or not shown; [ ] = remark or other dose. A selection: hits, their analogues and other compounds. The true share with any hit is near 2%. Unless noted, calls follow the shape of the dose curve; as a rule, active = well fitted curve in the direction sought with a large enough effect; inconclusive = small, poorly fitted or top-dose-only effect, or another doubt; inactive = no such curve, though single readings can be large; an effect the other way counts as inactive or inconclusive.

SMILES	Rango-impB inh	Rango dissoc inh	aSyn rescue	TDP43 rescue	ASM inhibitor	Abeta yeast res
COc1ccc(S(=O)(=O)N2CCN(C(=O)c3ccco3)CC2)c(C)c1C	n	n	n	22µM	n	n
c1csc(-c2nn3c(C4CCCCC4)nnc3s2)c1	n	n	n	u	n	n
COc1cccc(-c2nn3c(-c4ccccn4)nnc3s2)c1	n	n	n	16µM	n	n
O=C(O)c1ccc(N/N=C/c2ccc(-c3ccccc3)cc2)cc1	u	n	n	5.6µM	n	n
COc1ccc(NC(=O)CN(C)C(=O)c2ccc(N3CCCCC3)c([N+](=O)[O-])c2)cc1	n	n	n	u	n	n
COc1cc(-c2cc3nc(NCCOc4ccccc4)ccn3n2)cc(OC)c1OC	x	x	n	32µM	x	n
CCOC(=O)c1nnn(-c2nc(N3CCCC3)nc(N3CCCC3)n2)c1-c1ccccc1	n	n	n	n	n	n
Cc1oc2ncnc(N3CCOCC3)c2c1C(=O)NCc1ccccc1	x	x	x	n	x	n
Cc1ccccc1NS(=O)(=O)c1nnc(NC(=O)c2ccco2)s1	x	x	x	n	x	n
Cc1ccc(-c2nc3scc(CCNC(=O)c4cccc(Br)c4)n3n2)cc1	x	x	x	11.2µM	x	n
CCOc1ccccc1CNc1ncnc2c1nc1n2CCCC1	x	x	x	n	x	n
COc1ccc(-c2nc(NC(=O)c3[nH]c(C)c(C(C)=O)c3C)sc2C)cc1	u	u	n	35µM	u	n
CCOC(=O)Cc1csc(NC(=O)COc2ccc(OC)cc2)n1	n	n	n	13µM	n	n
O=C(c1cc(-c2ccccc2)n[nH]1)N1CCc2c([nH]c3ccccc23)C1c1ccccn1 (stereo not given)	u	n	u	17.8µM	n	u
CCOC(=O)CC(=O)CSc1nc2c(c(-c3cccs3)c1C#N)CCC2	u	20.6µM	n	n	n	n
CCCCNc1c(-c2ccc(SC3CCCCC3)c(OC)c2)nc2ccc(C)cn12	u	7.3µM	n	n	n	n
FC(F)(F)c1cc(-c2ccco2)nc(NCc2cccs2)n1	u	n	n	20µM	n	n
COC(=O)c1ccccc1NC(=O)CCS(=O)(=O)c1nc(-c2ccc3c(c2)OCO3)cc(C(F)(F)F)n1	x	x	x	n	x	n
COc1cc2nc(N3CCCN(C)CC3)nc(NC3CCN(Cc4ccccc4)CC3)c2cc1OC	x	x	n	x	x	x
Cc1ccc(COC[C@H](CC(C)C)N2CCN(C(=O)c3cccc(C(F)(F)F)c3)CCC2=O)cc1	x	x	n	16µM	x	n
COc1ccccc1-c1cc2ccccc2[nH]1	n	n	n	16µM	n	n
Clc1ccc(-c2nc3ccc(Br)cn3c2Cc2cccc(Cl)c2)cc1	x	x	n	32µM	x	n
CCOC(=O)Cc1csc(NC(=O)COc2ccccc2OCC)n1	n	n	x	11µM	n	n
CCOC(=O)c1sc(Nc2nc3cc4c(cc3s2)OCO4)cc1C	u	u	n	n	n	n
CCOc1ccc2nc(N3CCCC(C(=O)Nc4ccc(OC)c(Cl)c4)C3)sc2c1 (stereo not given)	x	x	x	n	x	n
SMILES	Rango-impB inh	Rango dissoc inh	aSyn rescue	TDP43 rescue	ASM inhibitor	Abeta yeast res
Cc1ccc(CNc2ccc(-c3nc(C(C)C)no3)cc2[N+](=O)[O-])cc1	x	x	x	n	x	n
CCn1cc(C(=O)NC(C)c2ccccc2)c(=O)c2cc(S(=O)(=O)N3CCc4ccccc4C3)ccc21 (stereo not given)	x	x	x	n	x	n
CN(C)S(=O)(=O)c1ccc2c(c1)N(CC(=O)N1CCN(c3ccc(F)cc3)CC1)CCS2	x	x	n	n	x	n
CC(=O)NC(c1ccccc1)c1nc(-c2cccs2)cs1 (stereo not given)	x	x	n	16µM	x	n
O=C(Nc1ccccc1N1CCCC1)c1cccc(F)c1	n	n	n	n	n	n
CCN(CC)S(=O)(=O)c1ccc2c(c1)c(=O)c(C(=O)N1CCN(c3ccc(F)cc3)CC1)cn2C	x	x	x	n	x	n
Cc1ccc(NC(=O)C(=O)NCC(c2ccc3c(c2)OCO3)N2CCN(C)CC2)cc1C (stereo not given)	x	x	x	n	x	n
N#Cc1ccc(-c2nc3ccc(Br)cn3c2Cc2cccc(Cl)c2)cc1	x	x	n	u	x	n
O=C(Oc1c(Cl)cc(Cl)c2cccnc12)c1ccco1	n	n	3.5µM	u	n	n
CCOC(=O)c1c(C(C)(C)C)oc2ccc(O)cc12	n	n	n	17.8µM	n	n
CNc1nc(Oc2ccc3sc(C)nc3c2)c2sccc2n1	x	x	n	20µM	x	n
CCOC(=O)N1C(=O)[C@@](c2ccc(Cl)cc2)(C(C)C)N1C(=O)OCC	n	n	n	20µM	n	n
CCCOc1ccc(C(=O)NNC(=S)NC(=O)c2cc(-c3ccc(Cl)cc3)nc3ccccc23)cc1	n	n	n	13µM	n	n
COc1ccc(-c2nc3c4ccccc4ccn3c2Cc2ccccc2C(F)(F)F)cc1OC	x	x	n	20µM	x	n
Clc1cccc(CNc2cc(-c3ccccc3)nc3nncn23)c1	x	x	x	n	x	n
O=C(NCC1CCCO1)c1ccc(COc2ccccc2Br)cc1 (stereo not given)	n	n	n	13µM	n	n
CCOCCc1nn2c(=O)cc(COC(=O)c3ccco3)nc2s1	x	x	x	n	x	n
O=C(COc1cccc(Cl)c1)N1CCC(c2nc3ccccc3o2)CC1	x	x	x	28.2µM	x	n
CC(C)Oc1ccc(C(=O)N2CCC(c3nc4ccccc4o3)CC2)cc1	x	x	x	n	x	n
Cc1cc(C)cc(Nc2ncc3c(n2)CC(c2ccco2)CC3=O)c1 (stereo not given)	n	n	n	15.8µM	n	n
C=Cc1ccc(Cn2c(C(=O)O)c(CNCc3cc(OC)ccc3OC)c3ccc(C)cc32)cc1	x	x	x	n	x	n
CC(/C=N/NC(=O)CSc1ccccn1)=C\c1ccc(C(C)C)cc1	n	n	n	20µM	n	n
